Activity calls are given as the source filed them.
Columns and labels:
[1] = tested on: Plasmodium falciparum Sir2 (PF13_0152, Sir2A); experiment: pfSir2 binders on small-molecule microarrays, primary screen, biochemical, small-molecule microarray, 635 nm fluorescence (AID 1098); settings: small-molecule microarray binding, fluorescence 635 nm; higher = more signal;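 note: score merges spot fluorescence intensity with its signal-to-noise ratio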
[2] = small-molecule microarray binders of probe aDKK1, primary screen, biochemical, biotinylated probe, 635/667 nm fluorescence (AID 1099); settings: higher = more signal;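 note: score merges 667nm spot fluorescence with signal to noise across triplicate slides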
[3] = small-molecule microarray binders of probe aCHRDL2, primary screen, biochemical, biotinylated probe, 635/667 nm fluorescence (AID 1100); settings: higher = more signal
[4] = splicing luciferase reporter signal modulators, primary screen, spliceosome inhibition project, cell-based, HEK293, splice +/- reporter (AID 1101); settings: luminescence, 24 h, higher = more signal, called active from +8 up or from −8 down;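 note: HEK293 cells carrying a splicing-competent luciferase reporter gene; test concentration not given here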
[5] = molecular target: Fibroblast growth factor 10 (Homo sapiens) (UniProt O15520); experiment: FGF10 binders on small-molecule microarrays, primary screen, biochemical, small-molecule microarray, 635 nm fluorescence (AID 1102); settings: FGF10 binding, fluorescence 635 nm, higher = more signal
[6] = tested on: glycogen synthase kinase-3 (GSK3A per assay name; protocol says GSK3B); experiment: GSK3 binders on small-molecule microarrays, primary screen, biochemical, small-molecule microarray, 635 nm fluorescence, GSK3A (AID 1103); settings: small-molecule microarray binding, fluorescence 635 nm; higher = more signal; note: the record names both GSK3A and GSK3B
[7] = molecular target: Epidermal growth factor receptor (Homo sapiens) (UniProt P00533); experiment: EGFR binders on small-molecule microarrays, primary screen, biochemical, small-molecule microarray, 635 nm fluorescence (AID 1104); settings: EGFR binding, higher = more signal;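 note: score merges 667 nm emission intensity with spot signal to noise over triplicate slides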
[8] = molecular target: Follistatin-related protein 3 (Homo sapiens) (UniProt O95633); experiment: FSTL3 binders on small-molecule microarrays, primary screen, biochemical, small-molecule microarray, 635 nm fluorescence (AID 1105); settings: FSTL3 binding, higher = more signal;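 note: score merges emission near 667 nm and signal to noise per printed spot across three slides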
[9] = molecular target: Dickkopf-related protein 1 (Homo sapiens) (UniProt O94907); experiment: DKK1 binders on small-molecule microarrays, primary screen, biochemical, small-molecule microarray, 635 nm fluorescence scan (AID 1106); settings: DKK1 binding, higher = more signal;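 note: score merges emission near 667 nm with signal to noise over three replicate slides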
[10] = tested on: Inhibin beta A chain (activin A); experiment: INHBA (activin A) binders on microarrays, primary screen, biochemical, small-molecule microarray, 635 nm fluorescence scan (AID 1107); settings: small-molecule microarray binding, higher = more signal;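 note: mouse activin A protein probed at 4.33 µg/mL on printed slides; score merges bound-protein fluorescence near 667 nm with spot signal-to-noise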
[11] = tested on: Human papillomavirus type 1a protein E7 (residues 44-93); experiment: HPV1a E7 fragment binders on microarrays, primary screen, biochemical, small-molecule microarray, residues 44-93, 635 nm fluorescence (AID 1108); settings: small-molecule microarray binding, fluorescence 635 nm; higher = more signal;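 note: E7 fragment applied at 1 µg/mL in TBST for 1 h at 4 C; score combines spot fluorescence with its signal to noise ratio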
[12] = modulators of HCV replicon luciferase signal, primary screen, HCV replication inhibitor project, Huh7 cells, luciferase reporter (AID 1109); settings: 48 h, higher = more signal;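 note: huh7 hepatoma cells harbouring a luciferase neomycin HCV replicon reporter; luciferase luminescence as measure of HCV replicon replication; test concentration not given here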
[13] = molecular target: Left-right determination factor 2 (Homo sapiens) (UniProt O00292); experiment: LEFTY2 binders on small-molecule microarrays, primary screen, biochemical, small-molecule microarray, 635 nm fluorescence scan (AID 1110); settings: LEFTY2 binding, higher = more signal
[14] = molecular target: Calmodulin-1 (Homo sapiens) (UniProt P0DP23); experiment: CALM1 binders on microarrays, EGTA buffer, profiling panel, biochemical, small-molecule microarray, Cy5-labelled CALM1 (AID 1111); settings: Cy5-CALM1 binding fluorescence, higher = more signal;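 note: labelled calmodulin applied in Tris saline Tween buffer holding calcium plus EGTA and DTT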
[15] = molecular target: Calmodulin-1 (Homo sapiens) (UniProt P0DP23); experiment: calcium-bound CALM1 binders on microarrays, profiling panel, artefact control for SMM control-protein annotation, biochemical, small-molecule microarray, Cy5-labelled CALM1, plus calcium (AID 1112); settings: Cy5-CALM1 binding fluorescence, higher = more signal;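 note: score merges spot fluorescence with signal to noise from triplicate slides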
[16] = small-molecule microarray binders of probe aWnt5a, primary screen, biochemical, biotinylated probe, 635/667 nm fluorescence (AID 1113); settings: higher = more signal;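 note: score merges 667 nm fluorescence intensity with signal-to-noise per printed feature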
[17] = small-molecule microarray binders of probe aShh, primary screen, biochemical, biotinylated probe, 635/667 nm fluorescence (AID 1114); settings: higher = more signal;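 note: probe is biotin-labelled aShh protein from a stem cell growth factor screen; measures binding of labelled protein to compounds printed on the slide; score merges feature fluorescence at 667 nm with signal-to-noise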
[18] = small-molecule microarray binders of probe aNog, primary screen, biochemical, biotinylated probe, 635/667 nm fluorescence (AID 1115); settings: higher = more signal;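 note: probe is biotinylated aNog protein used at 0.15 µg/mL for 1 h at 4 C; z-score combines 667 nm fluorescence of each spot with its signal to noise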
[19] = molecular target: Torsin-1A-interacting protein 1 (Homo sapiens) (UniProt Q5JTV8); experiment: LAP1 binders from COS7 cell lysate, primary screen, small-molecule microarray, 635/667 nm fluorescence (AID 1116); settings: COS7-hLAP1 lysate binding, 635 nm fluorescence, higher = more signal
[20] = molecular target: Alpha-bungarotoxin (Bungarus multicinctus) (UniProt P60615); experiment: alpha-bungarotoxin binders on microarray, profiling panel, artefact control for SMM control protein annotation, biochemical, small-molecule microarray, Alexa647 label, 635/667 nm fluorescence (AID 1117); settings: alpha-BTX-A647 binding fluorescence, higher = more signal
Sequence of Alpha-bungarotoxin (Bungarus multicinctus) (P60615 whole entry, looked up): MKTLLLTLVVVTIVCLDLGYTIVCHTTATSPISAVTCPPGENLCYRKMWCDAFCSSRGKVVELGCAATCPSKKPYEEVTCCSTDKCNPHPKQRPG

Sequence of Epidermal growth factor receptor (Homo sapiens) (P00533 whole entry, looked up): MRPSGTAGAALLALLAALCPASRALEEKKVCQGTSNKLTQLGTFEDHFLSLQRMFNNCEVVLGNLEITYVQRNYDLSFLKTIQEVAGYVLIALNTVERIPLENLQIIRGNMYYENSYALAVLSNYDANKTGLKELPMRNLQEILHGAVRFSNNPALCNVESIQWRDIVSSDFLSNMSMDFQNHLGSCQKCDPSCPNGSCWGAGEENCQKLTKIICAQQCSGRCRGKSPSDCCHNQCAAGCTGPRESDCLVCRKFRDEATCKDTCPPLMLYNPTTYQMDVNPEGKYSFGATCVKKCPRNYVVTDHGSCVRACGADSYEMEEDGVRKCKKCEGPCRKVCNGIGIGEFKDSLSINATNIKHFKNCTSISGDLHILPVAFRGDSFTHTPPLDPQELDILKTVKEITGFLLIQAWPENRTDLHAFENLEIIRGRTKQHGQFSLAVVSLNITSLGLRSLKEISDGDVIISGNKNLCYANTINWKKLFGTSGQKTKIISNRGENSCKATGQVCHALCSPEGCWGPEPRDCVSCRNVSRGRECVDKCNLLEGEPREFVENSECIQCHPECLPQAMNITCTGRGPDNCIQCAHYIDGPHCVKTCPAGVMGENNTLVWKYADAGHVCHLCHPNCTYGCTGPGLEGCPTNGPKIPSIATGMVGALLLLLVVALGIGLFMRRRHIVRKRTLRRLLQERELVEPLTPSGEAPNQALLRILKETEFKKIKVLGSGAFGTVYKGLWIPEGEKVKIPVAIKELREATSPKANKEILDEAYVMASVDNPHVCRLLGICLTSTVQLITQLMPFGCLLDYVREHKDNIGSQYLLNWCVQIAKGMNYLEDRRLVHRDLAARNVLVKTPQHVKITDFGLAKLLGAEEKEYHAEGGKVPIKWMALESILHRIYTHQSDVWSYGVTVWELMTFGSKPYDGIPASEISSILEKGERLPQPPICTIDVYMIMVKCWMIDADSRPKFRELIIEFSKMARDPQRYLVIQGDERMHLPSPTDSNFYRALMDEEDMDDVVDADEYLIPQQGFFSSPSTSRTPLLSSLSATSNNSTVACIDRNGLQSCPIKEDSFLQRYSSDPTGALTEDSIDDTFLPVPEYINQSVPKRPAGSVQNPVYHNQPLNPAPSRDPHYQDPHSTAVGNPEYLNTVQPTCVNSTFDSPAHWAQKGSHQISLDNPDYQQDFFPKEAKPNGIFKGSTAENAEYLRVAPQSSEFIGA
Sequence of Torsin-1A-interacting protein 1 (Homo sapiens) (Q5JTV8 whole entry, looked up): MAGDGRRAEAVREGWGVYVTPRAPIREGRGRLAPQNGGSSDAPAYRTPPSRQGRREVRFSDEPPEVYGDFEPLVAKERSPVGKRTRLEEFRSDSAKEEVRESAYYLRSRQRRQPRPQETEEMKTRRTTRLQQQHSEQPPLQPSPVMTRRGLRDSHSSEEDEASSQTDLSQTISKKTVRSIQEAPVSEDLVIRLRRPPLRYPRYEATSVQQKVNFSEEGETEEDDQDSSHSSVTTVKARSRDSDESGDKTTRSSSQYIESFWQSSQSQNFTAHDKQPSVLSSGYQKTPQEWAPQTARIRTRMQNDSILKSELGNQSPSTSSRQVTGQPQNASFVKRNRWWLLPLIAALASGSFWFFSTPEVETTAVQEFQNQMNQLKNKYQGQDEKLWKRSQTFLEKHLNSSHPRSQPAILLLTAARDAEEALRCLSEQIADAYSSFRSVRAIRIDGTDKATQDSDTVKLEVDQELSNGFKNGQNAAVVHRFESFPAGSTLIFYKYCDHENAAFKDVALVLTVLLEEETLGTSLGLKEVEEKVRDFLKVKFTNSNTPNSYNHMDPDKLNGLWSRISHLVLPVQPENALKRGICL
Sequence of Fibroblast growth factor 10 (Homo sapiens) (O15520 whole entry, looked up): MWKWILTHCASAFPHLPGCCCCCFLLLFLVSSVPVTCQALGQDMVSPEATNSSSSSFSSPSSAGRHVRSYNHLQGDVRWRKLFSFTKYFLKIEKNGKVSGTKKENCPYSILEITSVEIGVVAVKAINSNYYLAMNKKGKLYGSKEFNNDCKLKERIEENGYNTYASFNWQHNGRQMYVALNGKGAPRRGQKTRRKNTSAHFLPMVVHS
Sequence of Dickkopf-related protein 1 (Homo sapiens) (O94907 whole entry, looked up): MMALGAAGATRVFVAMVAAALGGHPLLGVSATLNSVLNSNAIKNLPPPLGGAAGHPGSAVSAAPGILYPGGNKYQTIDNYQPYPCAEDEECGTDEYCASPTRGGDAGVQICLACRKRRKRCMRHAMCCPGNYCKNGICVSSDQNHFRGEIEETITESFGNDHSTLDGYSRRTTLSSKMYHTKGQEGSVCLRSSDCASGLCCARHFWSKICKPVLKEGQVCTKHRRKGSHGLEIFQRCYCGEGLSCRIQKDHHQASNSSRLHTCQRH
Sequence of Left-right determination factor 2 (Homo sapiens) (O00292 whole entry, looked up): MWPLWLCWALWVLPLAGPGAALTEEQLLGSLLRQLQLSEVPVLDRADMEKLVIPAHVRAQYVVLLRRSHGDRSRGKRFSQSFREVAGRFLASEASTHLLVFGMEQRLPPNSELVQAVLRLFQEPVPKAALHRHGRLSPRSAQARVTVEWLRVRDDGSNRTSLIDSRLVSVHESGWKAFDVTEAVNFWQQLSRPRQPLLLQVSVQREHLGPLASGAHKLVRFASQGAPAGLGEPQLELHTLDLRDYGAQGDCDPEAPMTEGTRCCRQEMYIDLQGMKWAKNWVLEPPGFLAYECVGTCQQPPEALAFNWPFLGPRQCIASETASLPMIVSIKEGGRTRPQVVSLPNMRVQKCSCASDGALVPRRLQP
Sequence of Follistatin-related protein 3 (Homo sapiens) (O95633 whole entry, looked up): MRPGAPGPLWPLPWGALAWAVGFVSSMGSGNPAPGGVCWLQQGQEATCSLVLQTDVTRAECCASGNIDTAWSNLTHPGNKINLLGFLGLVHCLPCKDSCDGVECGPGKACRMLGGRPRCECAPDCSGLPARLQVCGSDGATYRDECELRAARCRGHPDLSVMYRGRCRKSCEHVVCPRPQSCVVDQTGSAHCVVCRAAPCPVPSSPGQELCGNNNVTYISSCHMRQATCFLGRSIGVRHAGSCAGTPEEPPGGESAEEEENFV

| Compound | composite z-score [1] | composite z-score [2] | composite z-score [3] | z-score [4] | composite z-score [5] | composite z-score [6] | composite z-score [7] | composite z-score [8] | composite z-score [9] | composite z-score [10] | composite z-score [11] | z-score [12] | composite z-score [13] | composite z-score [14] | composite z-score [15] | composite z-score [16] | composite z-score [17] | composite z-score [18] | composite z-score [19] | composite z-score [20] |
| --- | --- | --- | --- | --- | --- | --- | --- | --- | --- | --- | --- | --- | --- | --- | --- | --- | --- | --- | --- | --- |
| CCOC(=O)CCN1C(=O)[C@H]2[C@H]3[C@H](O)[C@H](O)CC(=NNC(=O)OCc4ccccc4)[C@H]3CC[C@H]2C1=O | 0.108 | -0.467 | -1.17 | 0.325 (inactive) | -0.193 | -0.296 | 0.345 | 0.373 | 0.766 | 1.62 | -0.994 | 0.283 | 0.863 | -1.01 | -1.23 | -0.0045 | -0.138 | -0.0091 | 0.264 | -0.245 |
| COC(OC)[C@@H](C)[C@H](OC)[C@@H](C)[C@H](OC)c1ccccc1 | -0.15 | -0.185 | -0.449 | -1.31 (inactive) | 0.0549 | -0.485 | 0.231 | 0.327 | 0.392 | 0.499 | -0.567 | 0.928 | 0.4 | -1.15 | -0.647 | -0.225 | -0.273 | 0.108 | 0.0678 | -0.0469 |
| CON=C(C)CCC(=O)OC[C@H]1O[C@H](C#Cc2ccccc2)C=C[C@@H]1Oc1ccc(C)cc1 | 0.699 | 0.0281 | -0.22 | 0.825 (inactive) | 0.19 | -0.252 | 0.252 | 0.407 | 0.572 | 0.719 | 0.247 | -3.53 | 0.395 | -0.118 | -0.545 | -0.0924 | -0.0709 | 0.0369 | 0.571 | 0.35 |
| CC(C)[C@H](NC(=O)OC(C)(C)C)[C@@H](O)CC(=O)C(C)(C)C | 0.447 | -0.268 | -0.428 | -0.275 (inactive) | 0.159 | -0.191 | 0.327 | 0.29 | 0.513 | -0.0828 | 0.223 | 0.515 | -0.1 | -0.32 | -0.748 | -0.18 | -0.24 | 0.237 | 0.161 | 0.302 |
| CC(CCC(=O)OC[C@H]1O[C@H](C#Cc2ccccc2)C=C[C@@H]1Oc1ccc(C)cc1)=NO[C@H](C)c1cn([C@@H]2COC[C@H]2O)nn1 | 0.261 | -0.2 | -0.383 | -1.45 (inactive) | 0.162 | -0.267 | 0.238 | 0.22 | 0.285 | 0.203 | -0.231 | -1.66 | 0.431 | -0.411 | -0.208 | -0.0512 | -0.138 | 0.354 | -0.465 | -0.493 |
